Laboratory results as given in PubChem BioAssay (NCI).
Compounds without any hit were thinned out: in the full panel of roughly 83,000, 20% have a hit.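 For each line, cells grew in 96-well plates with the test compound present at a single concentration for 48 hours.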 Values without a mark were called inactive. Activity calls are given as the source filed them. The calls were made as follows: active = growth percent below 10; inactive = the rest.

system: HL-60(TB) leukemia; assay: NCI-60 one-dose screen, 48 h (100 = growth as untreated, 0 = no growth, -100 = all killed); details: 10 µM unless noted

| SMILES | growth |
| --- | --- |
| C[N+](C)(C)CC(=O)N/N=C\c1ccco1 | 53% |
| COc1cc(-c2nc(Nc3nc4ccccc4s3)[nH]c(=O)c2C#N)cc(OC)c1O | 98% |
| COc1cccc(-c2nn(-c3ccccc3)cc2-c2ccnc(NCCCNS(=O)(=O)c3ccc(Br)cc3)c2)c1 | 43.3% |
| OCCCc1ccccc1 | 99% |
| N=S(=O)(NC(=O)c1ccc(Cl)cc1Cl)c1ccc(Br)s1 (stereo not drawn) | 96.8% |
| Cc1cccc2c(=O)c3c(sc12)c(NCc1ccccc1)nc1ccccc13 | 95.5% |
| COc1cc(C(C)n2cc(-c3ccccc3)nn2)ccc1OC1CCCC1 (stereo not drawn) | 53.1% |
| c1ccc(-c2cn(-c3ccccc3)c(-c3ccccc3)n2)cc1 | 40.3% |
| c1ccc2cc(Cn3c(-c4ccc5ccccc5c4)[n+](Cc4ccc5ccccc5c4)c4ccccc43)ccc2c1 | -45.9% (active) |
| COc1ccc(CCNc2nc3c(c(=O)n(Cc4ccc(Br)cc4)c(=O)n3C)n2C)cc1OC | 28.6% |
| CC(C)C1=NOC(=O)C1=Cc1cn(-c2ccccc2)nc1-c1ccc(Br)cc1 | -28.8% (active) |
| CCN1C(=O)N(CC)C2C1NN=c1s/c(=C3\C(=O)Nc4ccccc43)c(=O)n12 (stereo not drawn) | -25% (active) |
| O=C(NNC(=O)c1ccc([N+](=O)[O-])cc1)c1ccc([N+](=O)[O-])cc1 | 88.3% |
